# Screening results as filed in PubChem.
# D3 ag – activates the human D3 dopamine receptor. AID 652048. D3R DiscoveRx beta-arrestin cells, luminescence, 90 min. max activation, %. 0.58% of 410,000 active; in the data active = max activation above about 30%; note: 0% is about no effect
#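 Cells at 1500/well, incubated overnight, then treated with pinned compounds (dopamine as control) for 90 min at 37 degrees C. DiscoveRx reagent added for 30 - 60 minutes at room temperature; luminescence read.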
# D3 antag – antagonists of human D3 dopamine receptor; P35462; D3R cells, DiscoveRx beta-arrestin luminescence, antagonist mode; stronger effect = lower value; max response, negative = inhibition, %; 2.5% of 360,000 active; in the data active = max response below about -50%; inconclusive = no clear call, values can overlap the other calls; note: % is set by controls: 0 for no effect and ±100 for the full control effect
#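 Cells plated overnight at 1500 cells/well, then exposed to library compounds with dopamine controls for 90 minutes at 37 degrees C. DiscoveRx reagent added for 30–60 minutes at room temperature; luminescence read, quantitative HTS format.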
# B2AR arrestin – recruits beta-arrestin to the human beta2-adrenergic receptor; AID 492947; beta-arrestin recruitment to beta2AR, cell-based reporter; Potency, µM (doses to about 46.1 µM), without a hit: at the highest dose activation, hits mostly activators; 0.02% of 330,000 active;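 note: potency is the fitted concentration of half-maximal effect; 0% = DMSO controls and full agonism = EC100 isoproterenol or metaproterenol; nearly all actives have a fitted effect of over 65% in size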
# Integrin act MD – activators of alpha7 integrin expression for muscular dystrophy | alpha7betagal myoblasts, beta-gal FDG fluorescence, 48 h | Potency, µM (highest dose often 38.3 µM), without a hit: top-dose activation, most hits filed as activators | 0.064% of 350,000 active | AID 624291;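 note: potency is the fitted concentration of half-maximal effect; 100% = response of the positive control SU9516; nearly all actives have a fitted effect of over 60% in size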
#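 Alpha7betagal+/- myoblasts (passage 13) were plated 16-24 hr, then exposed to compounds (1:260 dilution of DMSO stock) for 48 hours at 37C. After MPER lysis, β-galactosidase reporter activity was read as FDG fluorescence (ex 480/em 540) after 30 minutes.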
# mIDH1 inhibitor – inhibitors of human mutant IDH1 R132H; O75874; IDH1-R132H enzyme, NADPH consumption, diaphorase/resazurin fluorescence; Potency, µM (doses to about 76.6 µM), inactives show at the highest dose activity change, negative = inhibition, actives largely listed as inhibitors; 0.093% of 390,000 active; note: potency is the fitted concentration of half-maximal effect; % is set by controls: 0 for no effect and ±100 for the full control effect; nearly all actives have a fitted effect of over 65% in size
# Target sequence (O75874 whole entry R132H, stated change not applied): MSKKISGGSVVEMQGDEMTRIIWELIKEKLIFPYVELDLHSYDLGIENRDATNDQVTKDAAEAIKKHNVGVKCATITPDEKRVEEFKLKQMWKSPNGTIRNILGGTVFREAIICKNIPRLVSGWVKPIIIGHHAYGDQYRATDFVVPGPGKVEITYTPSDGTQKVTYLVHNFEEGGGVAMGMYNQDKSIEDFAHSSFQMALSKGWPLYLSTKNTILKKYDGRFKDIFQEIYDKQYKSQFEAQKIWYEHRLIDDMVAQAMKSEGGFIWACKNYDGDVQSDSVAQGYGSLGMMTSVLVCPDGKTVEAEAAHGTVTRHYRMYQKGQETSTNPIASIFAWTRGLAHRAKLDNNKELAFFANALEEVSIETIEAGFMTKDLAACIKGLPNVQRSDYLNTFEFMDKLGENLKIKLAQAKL
#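 IDH1-R132H (0.5 ug/mL dispensed) in pH 7.5 Tris buffer was preincubated 30 min with compound, then given a substrate mix of 0.016 mM NADPH and 2 mM alpha-KG for 80 min at room temperature; remaining NADPH was read by diaphorase/resazurin fluorescence.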
# The depositor's hits bear a star; ? = inconclusive; · = no result given; ! = a repeat was not active; [ ] = another dose, or the depositor's remark. An excerpt weighted towards active compounds, which were near 2.9% of everything screened. Unless noted, calls come from the whole dose curve; as a rule, active = well fitted curve in the direction sought with a large enough effect; inconclusive = small, poorly fitted or top-dose-only effect, or another doubt; inactive = no such curve, though single readings can be large; an effect the other way counts as inactive or inconclusive.
SMILES,D3 ag,D3 antag,B2AR arrestin,Integrin act MD,mIDH1 inhibitor
CCN1CCN(C(c2cc(OC)ccc2OC)c2nnnn2Cc2ccccc2)CC1 (configuration not stated),-18,?,-1%,18%,2%
COC1[C@@H](O[C@@H]2O[C@H](C)[C@@H](O[C@H]3C[C@@](C)(O)[C@H](OC(=O)CC(C)C)[C@H](C)O3)[C@H](N(C)C)[C@H]2O)[C@@H](CC=O)C[C@@H](C)[C@@H](O)/C=C/C=C/C[C@@H](C)OC(=O)C[C@H]1OC(C)=O (some centres not stated),6,·,·,·,·
COc1ccc(OC)c(C2C(C(=O)c3sc(C)nc3C)=C(O)C(=O)N2CCN2CCOCC2)c1 (configuration not stated),-9,-56*,-1%,-6%,-3%
COc1ccc(NS(=O)(=O)c2cc([N+](=O)[O-])ccc2N/N=C\c2c(C)[nH]c3ccccc23)cc1,-1,-17,0%,12%,0%
CCO[C@@H]1OC(C(=O)N2CCOCC2)=C[C@H](c2ccccc2)[C@H]1CCCO,-1,-65*,0%,7%,6%
Cc1cc(N2CCN(C)CC2)nc2ccc(NC(=O)CCC(=O)NCCC3=CCCCC3)cc12,-50,-53*,·,-13%,-2%
COc1ccc(N2CCN(CC(O)COc3ccccc3[N+](=O)[O-])CC2)cc1 (configuration not stated),-12,-54*,0%,4%,11%
CC(=O)Nc1ccc(NC(=O)CN2CCN(c3cccc(C(F)(F)F)c3)CC2)cc1,-17,-80*,0%,10%,1%
COc1cc2c(cc1OC)CN(Cc1cccs1)CC2,-12,-54*,0%,7%,9%
CCCCCCCCNS(=O)(=O)CCNCc1ccccc1,5,-18,·,-22%,14%
Cc1cc(NC(=O)COC(=O)[C@H](Cc2c[nH]c3ccccc23)NC(=O)c2ccc(F)cc2)no1,0,-51*,1%,-9%,1%
NC(=O)C1c2ccccc2Oc2ccccc21,7,4,0%,4%,-2%
OC(COCC1COc2ccccc2O1)CN1CCN(c2ccccn2)CC1 (configuration not stated),75*!,-24,0%,4%,-8%
Cc1onc(-c2c(F)cccc2Cl)c1C(=O)OCC(=O)Nc1cccc(S(=O)(=O)N(C)C)c1,-26,-97*,·,-36%,-10%
COc1ccccc1-c1nc(C#N)c(N2CCc3ccccc3C2)o1,30,11,0%,-1%[7.66 µM],3%
CC1CCN(C(=O)Cn2c(=O)n(CCCCCC(=O)NCc3ccccc3Cl)c(=O)c3sccc32)CC1,-14,·,·,·,8%
CN1CC(=O)NC1=N,9,·,·,·,·
CN1CCN(/C(=N\O)c2nonc2N)CC1,-7,-68*,-1%,0%,2%
COc1cc(OC)cc(N2C(=O)CC(N3CCC(C(=O)N4CCCCC4)CC3)C2=O)c1 (configuration not stated),-3,-2,-1%,?,4%
CCCCOc1ccc(CNC(=O)c2cnc3sc(N4CCOCC4)nn3c2=O)cc1,3,·,·,·,20%
c1ccc(N2CCN(Cc3ccsc3)CC2)nc1,53*,?,0%,12%,17%
COc1ccc(N(C)C(=O)c2cc3c(Cl)nc4ccccc4c3s2)cc1,66*,15,0%,-17%,-9%
COc1ccc(-n2nnnc2C(c2ccnc3ccccc23)N2CCN(C/C=C/c3ccccc3)CC2)cc1 (configuration not stated),-14,-54*,·,·,·
CCOc1ccc(CCNC(=O)c2ccc(CSCc3ccccc3C)o2)cc1OCC,5,·,·,·,0%
O=C(/C=C/c1ccccc1Cl)c1ccccc(=O)c1O,-19,-77*,-1%,-49%,0%
SMILES,D3 ag,D3 antag,B2AR arrestin,Integrin act MD,mIDH1 inhibitor
O=C1NC(=S)SC1=Cc1cccs1,-9,?,·,5%,-13%
CC(C)Cn1cc(C(=O)NCCCN2CCC(C)CC2)c2c3ccccc3n(C)c2c1=O,-42,-83*,·,6%,1%
COc1ccc(NC(=O)NCCCN2CCN(c3ccccc3F)CC2)cc1,34*,?,-1%,-11%,8%
CCc1ccc(NC(=O)C2CCN(c3cc(C)nc4c(-c5ccc(Cl)cc5)c(C)nn34)CC2)cc1,6,·,·,·,-3%
CCCc1ccc(Oc2c(-c3ccc(O)c(C)c3O)n[nH]c2C)cc1,0,-81*,0%,-42%,-15%
COc1ccc(C(C(=O)NCc2ccccc2)N(C(=O)Cn2nnc3ccccc32)c2ccc(F)cc2)cc1 (configuration not stated),1,·,·,·,44%
Oc1c(Cl)cc(Cl)cc1/C=N/Nc1ncc(Br)cn1,-25,-107*,0%,21%,-9%
CN(C(=O)c1cc2c(Cl)nc3ccccc3c2s1)c1cccc(C(F)(F)F)c1,5,·,·,·,-4%
CCCC(=O)N1CCC1(C)C(=O)Nc1ccc(C)c(C)c1 (configuration not stated),-12,0,·,·,·
COC(=O)C1(C(=O)OC)c2ccccc2N(S(=O)(=O)c2ccc(C)cc2)C1CC(=O)c1ccccc1 (configuration not stated),6,19,·,·,·
COc1ccc(Nc2ncnc3onc(-c4ccc(Cl)cc4)c23)cc1Cl,-5,·,·,·,13%
CN1CCc2c(c3ccccc3n2Cc2ccccc2)C1,-94,-91*!,0%,-43%,-10%
COc1ccccc1N1CCN(CCCCCCOc2ccc(F)cc2)CC1,-5,-52*,-1%,-35%,8%
CC1(C(=O)NCCC(F)(F)F)Cc2c(-c3cccc(C(N)=O)c3)ccnc2O1 (configuration not stated),-4,-59*,·,·,·
O=C(O)c1ccc(N/N=C/C=C/c2ccc([N+](=O)[O-])o2)cc1,-12,-53*,0%,?,5%
COc1cccc(-c2noc(CCC(=O)N3CCN(c4cc(C)ccc4C)CC3)n2)c1,23,60,0%,-6%,4%
O=[N+]([O-])c1ccc(N/N=C/c2c[nH]c3ccccc23)cc1,-11,-26,0%,-45%,3%
COc1cc(N)c(Cl)cc1C(=O)N[C@@H]1CCN(CCCOc2ccc(F)cc2)C[C@@H]1OC,·,·,10%,·,·
Fc1ccc(N2CCN(Cc3c[nH]c4ccccc34)CC2)cc1,·,·,0%,·,·
O=C(CSc1nc2ccccc2c(=O)n1-c1ccc(F)cc1)Nc1ccc(N2CCOCC2)cc1,-5,3,-3%,-11%,-9%
CCN(C(=O)c1cc2c(s1)-c1ccccc1S(=O)(=O)C2)c1cc(OC)ccc1OC,-1,24,-1%,-9%,-10%
COC(=O)c1c(-c2ccc(SC)cc2)sc2ccc(OC)cc12,38*,16,0%,-20%,-1%[38.3 µM]
CC1CCN(c2csc3ccc(F)cc3c2=O)CC1,-1,·,·,·,22%
CC(C)(C)OC(=O)CNC(=O)c1[nH]cnc1C(=O)NCCCCCNC(=O)OC(C)(C)C,55*,74,-1%,-38%,21%
CS(=O)(=O)c1ccc(C(=O)NC2CCOC2=O)cc1 (configuration not stated),32*,16,0%,-6%,12%
